The text below walks through data of PubChem BioAssay AID624351 (Southern Research Specialized Biocontainment Screening …, 2012).

Out of some 2,400 compounds screened, about 1,400 (58%) were called active. The set was probably picked from earlier hits. The list shows a part of the results. A number with no mark means an inactive call.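 Rule for the calls: active = inhibition of 30% or more at any tested dose; inconclusive = primary hits over the limit that were never retested; inactive = the rest.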

The experiment can be described thus: ADP Hunter readout inhibition without MgcRacGAP – biochemical, coupled enzyme counter-screen, artefact control for MgcRacGAP inhibitor project, dose response (AID 624351).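 For inhibition: 0% = median positive control wells and 100% = median negative control wells.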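 Note: signal is the ADP detection kit reading of free GDP without any GAP enzyme.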 The following applies: fluorescence, no MgcRacGAP; series mostly up to 80 µM; inhibition: at the top concentration.
With `CCOc1ccc(C2NC(=O)C(C#N)=C(S)N2c2ccc(C)cc2)cc1OC` (centres undefined), the “inhibition” value is 3.45%.

Take `Cc1cccc2c1c1ccc3c(c1n2C)C(=O)C=CC3=O`: the “inhibition” value is -14.2%.

In the case of `O=C(Cc1ccc(Cl)cc1)N/N=C/c1ccc(O)c(O)c1`, the IC50 is 19.4 µM (active).

Take `Oc1ccc2ccc(Cl)cc2c1`: the IC50 is 53.9 µM (active).

`CS/C(=N\S(=O)(=O)c1cccs1)NC(=O)CSc1nc2ccccc2s1`: the “inhibition” value was 4.26%.

Take `Clc1cccc(-c2ccc(C=Nc3ccc(N4CCOCC4)cc3)o2)c1Cl`: the IC50 was 14.8 µM (active).

With `O=C(Nc1ccc(C2=NCCN2)cc1)c1ccc(C(=O)Nc2ccc(C3=NCCN3)cc2)c(Cl)c1`, the “inhibition” value is 6.39%.

Regarding `C/C(CC(=O)Nc1ccc(N(C)C)cc1)=N\NC(=O)c1ccncc1`, the IC50 is 74.6 µM (active).

For the compound `O=C(Cn1sc2ccccc2c1=O)Nc1ccc(F)cc1`, the “inhibition” value is 6.79%.

With `Nc1ccc2c(c1Br)Cc1ccccc1-2`, the IC50 is 59.2 µM (active).

In the case of `CN(C)C=NC1=NN(c2cccc(C(F)(F)F)c2)CC1`, the IC50 is 39.3 µM (active).

Regarding `COc1cc(/C=N/NC(=O)C(C)Nc2n[nH]c(=O)[nH]c2=O)ccc1O` (centres undefined), the concentration for half-maximal inhibition (IC50) is 69.5 µM (active).

On to `COc1cccc(OC)c1OCCNC(C)(C)C`, for which the “inhibition” value is 8.19%.

As for `CCN(CC)CCC(=O)N1C/C(=C/c2ccccc2)C(=O)/C(=C\c2ccccc2)C1`, the “inhibition” value was -0.82%.

For the compound `COc1cc(/C=C2\SC(c3ccc(C)cc3)=NC2=O)cc(OC)c1O`, the “inhibition” value is 18.2%.

For `CC(=O)N1CCN(c2ccc(N)cc2)CC1`, the IC50 was 13.5 µM (active).

For the compound `C=CCc1c(C)nc(-c2ccccc2)nc1Nc1ccc(O)cc1`, the IC50 is 41.3 µM (active).

On to `COc1ccc(NCc2cccnc2)cc1`, for which the IC50 was 54.6 µM (active).

For the compound `COc1ccc(C(=O)CCNc2ccc3c(c2)OCCO3)cc1`, the “inhibition” value was 14.2%.

Consider `COc1cc(/C=C(\C#N)c2nc3ccccc3[nH]2)cc(OC)c1O`, for which the IC50 was 27.1 µM (active).

`CCN1CCN(CCOc2cccc(Cl)c2Cl)CC1`: the “inhibition” value is 20.8%.

With `O=C(O)c1ccccc1C(=O)Nc1ccc(Nc2ccccc2)cc1`, the IC50 was 62.4 µM (active).

For the compound `CCOc1cc(CNc2ccc(N3CCOCC3)cc2)cc(Br)c1OCC`, the IC50 was 16.9 µM (active).

For the compound `COc1cc(/C=C/C(=O)OCC(=O)N(C)Cc2ccccc2)ccc1O`, the half-maximal inhibitory concentration (IC50) is 34.7 µM (active).

For `CC/C(=N\O)c1ccc(O)c(OC)c1`, the IC50 is 61.2 µM (active).

Regarding `COc1cc(-c2cc(-c3ccc(O)cc3)nc(N)c2C#N)ccc1O`, the IC50 was 51.6 µM (active).

As to `CCOC(=O)C1CCN(Cc2ccc(-c3ccccc3)cc2)CC1`, the “inhibition” value is 9.78%.

Consider `COc1ccc2[nH]c3c(C)c4ccncc4c(C)c3c2c1`, for which the “inhibition” value was 7.02%.

For `COC(=O)c1ccc2c(c1)C(C)(C)C(/C=C/c1ccccc1O)=[N+]2C`, the “inhibition” value is 23.1%.

As for `O=C1OCC/C1=C\c1ccc(O)cc1`, the IC50 was 27.6 µM (active).

As for `O=C(c1cc(C2CC2)nn1-c1ccccc1)N1CCN(c2ccc(O)cc2)CC1`, the IC50 is 42.2 µM (active).

With `N#Cc1ccc(OCC(=O)Nc2ccc(N3CCCC3)cc2)cc1`, the “inhibition” value was 17.9%.

For the compound `Brc1ccccc1OCCCCCN1CCOCC1`, the “inhibition” value was 15.5%.

On to `Cc1nc2c(=O)[nH]c(=S)[nH]c2[nH]c1=O`, for which the “inhibition” value is 0.49%.

As for `COCCCNC1=C(C#N)C(=O)NC(c2cccs2)S1` (centres undefined), the “inhibition” value is 0.96%.

Regarding `CCN(CC)c1ccc(Nc2nc(Cl)ncc2Br)cc1`, the IC50 is 49.4 µM (active).

Regarding `COc1ccc(Cn2nnnc2C(c2cccnc2)N2CCN(c3ccc(O)cc3)CC2)cc1` (centres undefined), the IC50 is 50.3 µM (active).

On to `O=[N+]([O-])c1cc([N+](=O)[O-])c2nonc2c1Nc1ccc(O)cc1`, for which the IC50 is 44.7 µM (active).

As for `CN(C)/N=C/c1ccc(OC(=O)c2cccc([N+](=O)[O-])c2)cc1`, the “inhibition” value is -2.18%.
